Screens (PubChem BioAssay)
Pf growth 48h = Primary qHTS for delayed death inhibitors of the malarial parasite plastid, 48 hour incubation; P. falciparum luciferase growth in erythrocytes, 48 h; Potency, µM (series often up to 28.7 µM), for inactives: at the highest dose activity change, negative = inhibition, usual class: inhibitors; 310,000 tested, 5.9% active; note: potency is the fitted concentration of half-maximal effect; % is set by controls: 0 for no effect and ±100 for the full control effect
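Compounds are pin-transferred into medium, infected erythrocytes (2% hematocrit, 0.1% parasitemia final) are added, and plates sit one parasite generation at 37 C in 5% CO2. Detection reagent is then added and luminescence measured.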
Cycloheximide cs = Cycloheximide Counterscreen for Small Molecule Inhibitors of Shiga Toxin | cell reporter, cycloheximide protein synthesis inhibition counterscreen | max response, % | 300,000 tested, 12% active | AID 2314, 2010; in the data active = max response mostly above about 13%, no sharp cut-off; inactive = mostly below about 14%; note: read at 38.3 µM for the half of the compounds with a filed dose; 0% is about no effect
NS1 function inh = qHTS Assay for Inhibitors of Influenza NS1 Protein Function | Potency, µM (titrated, usually from 46.1 µM), inactives show top-dose activity, positive = more growth | 270,000 tested, 0.4% active; calls by dose curve; note: potency is the fitted concentration of half-maximal effect; actives are rising curves; nearly all actives have a fitted effect of over 50% in size
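In this qHTS, NS1 from influenza A is expressed in budding yeast, where it slows growth. Cells are switched from glucose to 2% galactose medium (pH 6.0, -URA), treated with compound, and growth recovery is read at OD600.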
Sm TGR inh = qHTS Assay for the Inhibitors of Schistosoma Mansoni Peroxiredoxins | 360,000 tested, 3% active | purified TGR, DTNB reduction, TNB absorbance 405 nm | Potency, µM (top dose mostly 114 µM), inactives show at the highest dose activity change, negative = inhibition, usual class: inhibitors; note: potency is the fitted concentration of half-maximal effect; % is set by controls: 0 for no effect and ±100 for the full control effect; nearly all actives have a fitted effect of over 60% in size
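First, TGR (20 nM dispensed) and NADPH were mixed with compound. Second, a 15 min room-temperature incubation followed. Third, further NADPH and then DTNB were added to start the reaction. Finally, TNB absorbance was monitored kinetically.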
Pf growth 96h = Primary qHTS for delayed death inhibitors of the malarial parasite plastid, 96 hour incubation | P. falciparum luciferase reporter growth, 96 h | Potency, µM (highest dose often 28.7 µM), inactives show top-dose activity change, negative = inhibition, usual class: inhibitors | 320,000 tested, 6.9% active; note: potency is the fitted concentration of half-maximal effect; % is set by controls: 0 for no effect and ±100 for the full control effect
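Compounds incubated with erythrocytes infected by luciferase-expressing P. falciparum (2% hematocrit, 0.05% parasitemia final) for 96 hours, 37 C in 5% CO2. Growth inhibition scored as decreased luciferase luminescence.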
Shiga toxin inh = A qHTS for Small Molecule Inhibitors of Shiga Toxin. Vero cells, Shiga toxin protein synthesis inhibition reporter. inhibition, % at 38.7 µM. 290,000 tested, 9.2% active. AID 2315, 2010; in the data active = inhibition mostly above about 28%, no sharp cut-off; inactive = mostly below about 43%; note: 0% is about no effect
* hit, by the source's call; [ ] = remark or other dose. Compounds with a hit are over-represented: about 21% of the library has one in this group of screens. Unless noted, calls come from the whole dose curve; as a rule, active = well fitted curve in the direction sought with a large enough effect; inconclusive = small, poorly fitted or top-dose-only effect, or another doubt; inactive = no such curve, though single readings can be large; an effect the other way counts as inactive or inconclusive.

What do the screens show for `COCCNC(=O)CSc1cc(=O)n(C)c2cc(Cl)ccc12`?
Pf growth 48h: 32%; Cycloheximide cs: -5; Sm TGR inh: 2%; Pf growth 96h: inconclusive; Shiga toxin inh: -13

How did O=C(N/N=C1/CN2CCC1CC2)c1cccc(O)c1 do in these assays?
Cycloheximide cs: 36*; NS1 function inh: 7%; Sm TGR inh: -8%; Pf growth 96h: 0%; Shiga toxin inh: 70*

What do the screens show for `O=C(COc1ccccc1)NC1CCN(Cc2ccccc2)CC1`?
Pf growth 48h: inconclusive; Cycloheximide cs: 0; NS1 function inh: 14%; Sm TGR inh: -4%; Pf growth 96h: 12%; Shiga toxin inh: -4

What do the screens show for `C/C(=N\NS(=O)(=O)c1ccc([N+](=O)[O-])cc1)c1ccc2c(c1)OCO2`?
Pf growth 48h: 40%; Cycloheximide cs: 7; NS1 function inh: -8%; Sm TGR inh: 4%; Pf growth 96h: 5.9µM*; Shiga toxin inh: -8

How did COc1ccc(C(C)=O)cc1COC(=O)c1ccc2c(c1)OCCO2 do in these assays?
Pf growth 48h: -19%; Sm TGR inh: inconclusive; Pf growth 96h: -33%

Results for CCc1ccccc1NC(=O)Cn1c(=O)n(CC(=O)NCCc2ccccc2)c(=O)c2ccccc21 ?
Sm TGR inh: 12%

Results for COc1ccc(S(=O)(=O)N2CCN(C)CC2c2ccccc2)cc1OC (centres undefined) ?
Pf growth 48h: 1%; Sm TGR inh: 0%; Pf growth 96h: 25%

What do the screens show for `Fc1ccc(-c2noc(-c3ccc4c(c3)CCO4)n2)cc1`?
Pf growth 48h: 144%; Cycloheximide cs: 56*; NS1 function inh: 1%; Sm TGR inh: 13%; Pf growth 96h: inactive; Shiga toxin inh: 77*

Results for Cc1[nH]c2ccccc2c1C(=O)CN1CCCCC1C (centres undefined) ?
Pf growth 48h: -5%; Cycloheximide cs: 4; NS1 function inh: 13%; Sm TGR inh: -5%; Pf growth 96h: 15µM*; Shiga toxin inh: -14

Results for O=C1CCCc2nc(N3CCc4ccccc43)ncc21 ?
Pf growth 48h: 148%; Cycloheximide cs: 38*; NS1 function inh: -12%; Sm TGR inh: -28%; Shiga toxin inh: 94*

How did COc1ccc(-c2[nH]ncc2C(=O)NCc2ccccc2OC)cc1 do in these assays?
Sm TGR inh: 3%

Results for O=C(NNC1=Nc2ccccc2SC1)c1cccc([N+](=O)[O-])c1 ?
Pf growth 48h: inconclusive; Cycloheximide cs: 0; NS1 function inh: -3%; Sm TGR inh: 7%; Pf growth 96h: 10µM*; Shiga toxin inh: 14

Results for Cc1ccc(NC(=O)Cn2cc(C(=O)C3CCCCC3)c3ccccc32)c(C)c1 ?
Sm TGR inh: -7%

How did Clc1ccc2nncn2n1 do in these assays?
Pf growth 48h: -12%; Cycloheximide cs: -2; Sm TGR inh: -3%; Pf growth 96h: inconclusive; Shiga toxin inh: -7

How did COc1ccc(-n2c(/C=C3\C(=O)N(C)c4ccccc43)nc3ccccc3c2=O)cc1 do in these assays?
Pf growth 48h: 6.6µM*; Cycloheximide cs: -3; NS1 function inh: -6%; Sm TGR inh: 31%; Pf growth 96h: 12µM*; Shiga toxin inh: -10

Results for NC(=O)Cn1c(=O)n(Cc2ccco2)c(=O)c2c3c(sc21)CCCCC3 ?
Pf growth 48h: inconclusive; Cycloheximide cs: -2; NS1 function inh: 20%; Sm TGR inh: 7.1µM*; Pf growth 96h: -17%; Shiga toxin inh: 11

What do the screens show for `Nc1c(C(=O)C2CC2)sc2nc3c(cc12)CCC3`?
Pf growth 48h: 123%; Cycloheximide cs: 43*; NS1 function inh: -3%; Sm TGR inh: 15%; Pf growth 96h: -2%; Shiga toxin inh: 66*

What do the screens show for `CCN(CC)S(=O)(=O)c1cccc(-c2nnc(SC(C)C(=O)NCCC3=CCCCC3)o2)c1` (centres undefined)?
Pf growth 48h: inconclusive; Cycloheximide cs: -7; NS1 function inh: -6%; Sm TGR inh: -21%; Pf growth 96h: 10%; Shiga toxin inh: -26

How did CCCCCC(=O)N1CCN(S(=O)(=O)c2ccc3c(c2)OCCO3)CC1 do in these assays?
Pf growth 48h: -3%; Sm TGR inh: 6%; Pf growth 96h: inconclusive

How did c1ccc(Oc2cccc(CN3CCOCC3)c2)cc1 do in these assays?
Pf growth 48h: 2%; Cycloheximide cs: 28*; NS1 function inh: -2%; Sm TGR inh: -1%; Shiga toxin inh: -14

What do the screens show for `CSc1nc(SCC(=O)NC(c2ccccc2)c2ccccc2)c2c3c(sc2n1)CN(C)CC3`?
Pf growth 48h: 7.4µM*; Cycloheximide cs: -4; NS1 function inh: 25%; Sm TGR inh: -5%; Pf growth 96h: 2.9µM*; Shiga toxin inh: 12

Results for CCOC(=O)c1ccc2c(c1)n(CC)c(C)[n+]2CC ?
Pf growth 48h: inconclusive; Cycloheximide cs: -4; NS1 function inh: 2%; Pf growth 96h: 30%; Shiga toxin inh: 15

Results for COc1ccc(C2C3=C(CC(C)(C)CC3=O)OC(N)=C2[N+](=O)[O-])cc1 (centres undefined) ?
Pf growth 48h: 7%; Cycloheximide cs: -5; NS1 function inh: -7%; Sm TGR inh: 1%; Pf growth 96h: -13%; Shiga toxin inh: 2

Results for Cc1cc(C)n(C(=O)c2c([N+](=O)[O-])cnn2C)n1 ?
Pf growth 48h: 17%; Cycloheximide cs: -2; NS1 function inh: 2%; Sm TGR inh: 1%; Pf growth 96h: 41%; Shiga toxin inh: -7

How did Brc1cccc(-c2nc(-c3ccncc3)no2)c1 do in these assays?
Cycloheximide cs: 11; NS1 function inh: -6%; Sm TGR inh: -14%[11.4 µM]; Pf growth 96h: -7%; Shiga toxin inh: 12

What do the screens show for `O=c1c2ccccc2ncn1-c1cccc(Br)c1`?
Pf growth 48h: 26%; Cycloheximide cs: -2; NS1 function inh: -15%; Sm TGR inh: 13%; Pf growth 96h: 1.7µM*; Shiga toxin inh: 5

Results for CCCCn1c(=N)n(CC(O)COc2ccc(C)cc2)c2ccccc21 (centres undefined) ?
Pf growth 48h: 2.3µM*; Cycloheximide cs: -5; NS1 function inh: -11%; Sm TGR inh: 8%; Shiga toxin inh: -12

How did Cc1ccc(NC(=O)CSc2ccc(-c3ccco3)nn2)cc1 do in these assays?
Pf growth 48h: 10%; Cycloheximide cs: 9; Sm TGR inh: 10µM*; Pf growth 96h: 13%; Shiga toxin inh: 11

How did COc1cc(NC(=O)c2cc3sccc3n2C)cc(OC)c1 do in these assays?
Pf growth 48h: 159%; Cycloheximide cs: 30*; NS1 function inh: -49%; Sm TGR inh: -12%; Pf growth 96h: inconclusive; Shiga toxin inh: 81*
